Experimental data reported in PubChem BioAssay AID1851 (National Center for Advancing Translational Sciences (NCATS), 2009).
Hit rate of the full screen: of about 16,000 compounds, about 2,600 (16%) were called active. Not shown: some 20% with an inconclusive outcome. Only a selection was taken, and actives are over-represented in it overall. A number with no mark means an inactive call. The call rests on the fitted dose curve; in most records, active means well fitted curve in the direction sought with a large enough effect; inconclusive means small, poorly fitted or top-dose-only effect, or effect the other way; inactive means no such curve, though single readings can be large or run the other way.

biological target: Cytochrome P450 2D6 (Homo sapiens) (UniProt P10635); assay: Cytochrome panel assay with activity outcomes; conditions: recombinant CYP, pro-luciferin dealkylation, luminescence, p450-cyp2d6; series mostly up to 57.1 µM; activity, negative = inhibition: at the top concentration
On the % scale 0 is the no-effect control and ±100 the full control effect.

Chain of Cytochrome P450 2D6 (Homo sapiens) (P10635 whole entry, looked up): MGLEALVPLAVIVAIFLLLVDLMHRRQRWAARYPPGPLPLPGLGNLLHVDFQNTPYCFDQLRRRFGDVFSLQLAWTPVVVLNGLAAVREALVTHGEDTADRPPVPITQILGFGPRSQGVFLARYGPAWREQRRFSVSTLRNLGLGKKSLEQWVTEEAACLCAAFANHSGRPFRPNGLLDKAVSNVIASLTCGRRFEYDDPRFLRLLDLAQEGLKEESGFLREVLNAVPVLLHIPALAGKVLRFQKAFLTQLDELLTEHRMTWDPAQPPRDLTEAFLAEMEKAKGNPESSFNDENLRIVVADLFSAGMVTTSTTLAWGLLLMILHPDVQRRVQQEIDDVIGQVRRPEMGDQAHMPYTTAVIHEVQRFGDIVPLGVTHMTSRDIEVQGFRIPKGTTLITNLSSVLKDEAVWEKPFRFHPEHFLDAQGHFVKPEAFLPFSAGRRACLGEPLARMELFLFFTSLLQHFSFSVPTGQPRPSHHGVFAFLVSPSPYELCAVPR

| Structure (SMILES) | activity, negative = inhibition | AC50 |
| --- | --- | --- |
| Cc1ccc(N(C)C(=O)Oc2cccc3ccc(C)nc23)cc1 | -3.13% |  |
| CCCCCC[C@H]1C(=O)O[C@H](C)[C@H](NC(=O)c2cccc(NC=O)c2O)C(=O)O[C@@H](C)[C@H]1OC(=O)CC(C)C | -19.5% [at 25.6 µM] |  |
| CC(=O)OC1=CC2=CC[C@H]3[C@H]4CCC(=O)[C@@]4(C)CC(=O)[C@]3(S)[C@]2(C)CC1 | 0.557% [at 11.4 µM] |  |
| CCN1C[C@]2(C)CC[C@H](O)[C@@]34[C@@H]5CC6[C@@H](OC)C[C@@](O)([C@@H]5[C@@H]6O)[C@H](C[C@@H]23)[C@H]14 | 3.42% [at 25.6 µM] |  |
| Oc1ccc2c3c1O[C@@H]1c4[nH]c5c(c4C[C@@]4(O)[C@@H](C2)N(CC2CC2)CC[C@]314)C[C@]1(O)[C@@H]2Cc3ccc(O)c4c3[C@@]1(CCN2CC1CC1)[C@H]5O4 | -4.66% |  |
| COc1cc2c(cc1OC)[C@H](C)NCC2 | -5.44% [at 25.6 µM] |  |
| C[C@H]1[C@H](NC(=O)/C(=N/OC(C)(C)C(=O)O)c2csc(N)n2)C(=O)N1S(=O)(=O)O (stereo in doubt) | 3.51% [at 25.6 µM] |  |
| c1ccc(CCN2CCOCC2)nc1 | 13.9% [at 11.4 µM] |  |
| NCCCC[C@H](N[C@@H](CCc1ccccc1)C(=O)O)C(=O)N1CCC[C@H]1C(=O)O | 10.4% [at 25.6 µM] |  |
| CC[C@]1([C@H]2O[C@@H]([C@@H]3O[C@](O)(CO)[C@@H](C)C[C@H]3C)C[C@H]2C)CC[C@@H]([C@]2(C)CC[C@@]3(C[C@@H](O)[C@@H](C)[C@@H]([C@H](C)[C@H](OC)[C@H](C)C(=O)O)O3)O2)O1 | 1.92% [at 25.6 µM] |  |
| CN(C(=O)Cc1ccc(Cl)c(Cl)c1)[C@@H](CN1CCCC1)c1cccc(OCC(=O)O)c1 | 0.96% |  |
| CSCC[C@@H](N)P(C)(=O)O | 3.31% [at 11.4 µM] |  |
| CC[N+](C)(C)c1cccc(O)c1 | 10.6% |  |
| CC[C@H](Oc1ccc(Cl)cc1)C(=O)OC1C[C@H]2CC[C@@H](C1)N2C (stereo not given in full) |  | 0.00631 µM (active) |
| CC[C@@](O)(C(=O)O)c1cc2n(c(=O)c1CO)Cc1cc3ccccc3nc1-2 | 10.4% [at 11.4 µM] |  |
| COc1ccc2[nH]cc(CCN)c2c1 | -16.5% |  |
| CN1C(=O)CCS(=O)(=O)[C@H]1c1ccc(Cl)cc1 | 3.35% |  |
| NCCCNCCSP(=O)(O)O | -2.11% |  |
| CCN1C[C@]2(C)CC[C@H](OC)[C@@]34[C@@H]2[C@H](OC(C)=O)[C@]2(OCO[C@@]25C[C@@H](OC)[C@@H]2C[C@@]3(O)[C@H]5[C@@H]2OC)[C@H]14 | -2.5% [at 25.6 µM] |  |
| CN1CCc2nc3sc(C(=O)NC(C)(C)C)c(N)c3cc2C1 | -24.5% |  |
| CN1C[C@H](C(=O)N[C@@]2(C)O[C@@]3(O)[C@H]4CCCN4C(=O)[C@@H](Cc4ccccc4)N3C2=O)C=C2c3cccc4[nH]cc(c34)C[C@@H]21 | -1.39% [at 11.4 µM] |  |
| CCC(CC)C(=O)NC1CCSC1=O (stereo not given) | 0.616% |  |
| O=C(CNS(=O)(=O)c1ccc(Br)s1)N1CCC2(CC1)OCCO2 | -8.62% |  |

| Structure (SMILES) | activity, negative = inhibition | AC50 |
| --- | --- | --- |
| O[C@@H]1[C@H](O)[C@H]2[C@@H](O)CCN2C[C@@H]1O | 10.3% |  |
| C[C@@]12CC[C@H](O)C[C@@H]1CC[C@@H]1[C@@H]2CC[C@@]2(C)[C@@H](C3=CC(=O)OC3)[C@H](O)C[C@]12O | 17.5% [at 11.4 µM] |  |
| CC[C@H](C)[C@@H]1O[C@]2(CC[C@@H]1C)C[C@H]1C[C@H](CC=C(C)[C@@H](O[C@@H]3C[C@H](OC)[C@H](O[C@@H]4C[C@H](OC)[C@H](O)[C@H](C)O4)[C@H](C)O3)[C@@H](C)C=CC=C3CO[C@@H]4[C@@H](O)C(C)=C[C@@H](C(=O)O1)[C@]34O)O2 | -16.5% [at 25.6 µM] |  |
| CCCCn1c(N)c(C(=O)NCc2cccs2)c2nc3ccccc3nc21 |  | 20 µM (active) |
| Oc1ccc(CCNCc2cc3c(cc2Br)OCO3)cc1 |  | 0.316 µM (active) |
| C[C@@]12CCC(=O)C=C1C=C[C@H]1[C@H]3CC[C@](O)(CCC(=O)O)[C@]3(C)CC[C@@H]12 | 2.47% [at 25.6 µM] |  |
| CN1C2CCC1CC(OC(=O)c1ccc(Cl)cc1)C2 (stereo not given) |  | 0.224 µM (active) |
| O=C(Cn1ncc2ccsc2c1=O)N1CCC2(CC1)OCCO2 | 11.9% |  |
| CC(C)C(=O)CP(=O)(O)O | -4.98% [at 11.4 µM] |  |
| C/C(=C\c1ccc(N(C)C)cc1)[N+](=O)[O-] | -28.6% |  |
| Cc1o[nH]c(=O)c1C[C@@H](N)C(=O)O | 2.96% |  |
| COc1cc(C=C(C#N)C#N)cc(O)c1O | -10.1% |  |
| CN(C)[C@@H]1C(=O)C(C(N)=O)=C(O)[C@]2(O)C(=O)C3=C(O)c4c(O)cccc4[C@](C)(O)[C@H]3C[C@@H]12 | -6.07% [at 11.4 µM] |  |
| Cc1ccc(-c2nc3ccccc3c(=O)n2-c2ncccc2C)cc1 | -10.4% |  |
| CC[C@]1(OC(=O)CN)C(=O)OCc2c1cc1n(c2=O)Cc2cc3ccccc3nc2-1 | -0.998% [at 11.4 µM] |  |
| Cc1ccc2cc3cc(C(=O)N4CCC5(CC4)OCCO5)oc3nc2c1 | -17.5% |  |
| O=C(CNS(=O)(=O)c1cccs1)N1CCC2(CC1)OCCO2 | -6.61% |  |
| COc1cc2c3cc1Oc1c(O)c(OC)cc4c1[C@@H](Cc1ccc(cc1)Oc1cc(ccc1O)C[C@H]3N(C)CC2)N(C)CC4 | 0.972% [at 11.4 µM] |  |
| c1ccc(N2CC[C@@]3(CCCNC3)C2)nc1 | -1.61% |  |
| O=[N+]([O-])c1ccc2nc(N3CCNCC3)ccc2c1 | -12.8% |  |
| COc1cc([C@@H](O)CN)ccc1O | -2.5% |  |
| CCOC(=O)c1cncn1[C@@H](C)c1ccccc1 | -4.3% [at 25.6 µM] |  |
| C=C1[C@@H](O)C2C=CC[C@H](C)C(=O)[C@@](C)(O)C=C[C@@H](OC(C)=O)[C@@]23C(=O)N[C@H](Cc2ccccc2)[C@@H]3[C@@H]1C (stereo not given in full) | 1.19% |  |

| Structure (SMILES) | activity, negative = inhibition | AC50 |
| --- | --- | --- |
| O=C(O)c1cc[c]([Hg][S]c2ncnc3nc[nH]c23)cc1 |  | 1 µM (active) |
| O=c1[nH]oc2c1CCNC2 |  | inactive |
| O=C(Nc1cccc(F)c1)N1CCCC2(CCN(C(=O)Oc3ccccc3)CC2)C1 | -12.6% |  |
| CP(=O)(O)C1=CCNCC1 | -1.3% |  |
| C(=C/c1ccccc1)/CN1CCN(CCOC(c2ccccc2)c2ccccc2)CC1 |  | 5.01 µM (active) |
| O=C(c1ccncc1)N1CCC2(CC1)CN(Cc1ccccc1)C2 |  | 6.31 µM (active) |
| CO[C@@H]1CC=C2CCN3CCC4=C(CC(=O)OC4)[C@]23C1 | -6.15% |  |
| O=C(C1CC(=O)N(C2CCCC2)C1)N1CCC2(CC1)OCCO2 (stereo not given) | 13.9% |  |
| COc1ccc(C[C@@H](N)c2ccc(OC)cc2)cc1 |  | 0.631 µM (active) |
| CCCCn1c(O)c(C=NCCN2CCCCC2)c(=O)[nH]c1=O |  | inactive |
| c1ccc(CCCCN2CCC(c3ccccc3)CC2)cc1 |  | 0.0398 µM (active) |
| CCOP(=O)(OCC)C(NC(C)=O)C(Cl)(Cl)Cl (stereo not given) | 2.71% |  |
| CCN(CC)CCn1ncc2c(N)ncnc21 | 4.3% [at 11.4 µM] |  |
| Cc1ccc(OP(=O)(Oc2ccc(C)cc2)N2C=Cc3ccccc3[C@H]2C#N)cc1 | -6.26% [at 11.4 µM] |  |
| CCCCCCC[n+]1ccc(-c2cc[n+](CCCCCCC)cc2)cc1 |  | 7.94 µM (active) |
| N=C(N)SCc1ccc(Cl)c2ccccc12 (tested in a mixture with another compound) |  | 3.16 µM (active) |
| COc1cc2c(cc1O)[C@H]1Cc3ccc(OC)c(O)c3CN1CC2 |  | 0.0316 µM (active) |
| COc1cc(CCN)c(OC)c(OC)c1 | 0.204% [at 11.4 µM] |  |
| CN(C)C(=O)Oc1cc(OC(=O)N(C)C)cc([C@@H](O)CNC(C)(C)C)c1 |  | 7.94 µM (active) |
| Cc1c2ccncc2c(C)c2c1[nH]c1ccccc12 |  | 6.31 µM (active) |
| C[C@]12CCC3c4ccc(OCC(=O)O)cc4CCC3C1CCC2=O (stereo not given in full) | 12.6% [at 11.4 µM] |  |
| c1ccc2c(N3CCNCC3)cccc2c1 |  | 15.8 µM (active) |
| CC1(C)CCC(C)(C)c2c1ccc(O)c2Cc1c(O)ccc2c1C(C)(C)CCC2(C)C | 4.74% [at 11.4 µM] |  |

| Structure (SMILES) | activity, negative = inhibition | AC50 |
| --- | --- | --- |
| C=Cn1ccnc1P(=S)(c1nccn1C=C)C1CCCCC1 | 15.2% |  |
| CCCCc1nc2ccccc2c(=O)n1-c1ccc(Cl)cc1[N+](=O)[O-] | 8.42% |  |
| COCCCN1CCN(c2nnc3n2-c2sc(Br)cc2C(c2ccccc2Cl)=NC3)CC1 | 9.92% |  |
| CCN1C[C@@]2(COC)CC[C@H](OC)[C@]34[C@@H]1[C@]1(OCO[C@@]15C[C@@H](OC)C1C[C@H]3[C@H]5[C@@H]1OC)[C@H](O)[C@@H]24 | 2.41% [at 25.6 µM] |  |
| C=C(C)CN1CC[C@@]23c4c5ccc(O)c4O[C@H]2c2[nH]c4ccccc4c2C[C@]3(O)[C@@H]1C5 | 1.9% |  |
| O=C(O)[C@@H](O)[C@@H](O)[C@@H]1[O][Sb][O][C@@H]1CO | 12.5% [at 11.4 µM] |  |
| Cc1nccc2c1[nH]c1ccccc12 |  | 10 µM (active) |
| CCN1C[C@]2(C)CC[C@@H](O)[C@]34[C@@H]5CC6[C@@H](OC)C[C@@](O)([C@H]5[C@@H]6O)[C@@H](C[C@@H]23)[C@H]14 | 3.37% |  |
| COc1ccccc1CN1CCCC2(CCN(C(=O)Oc3ccccc3)CC2)C1 |  | 3.98 µM (active) |
| C[C@@H]1O[C@H](O[C@@H]2CC[C@@]3(C=O)[C@H]4CC[C@@]5(C)[C@@H](C6=CC(=O)OC6)CC[C@@]5(O)[C@@H]4CC[C@]3(O)C2)C[C@H](O)[C@@H]1O | 5.25% [at 25.6 µM] |  |
| O=[N+]([O-])O[C@H]1CO[C@H]2[C@H]1OC[C@@H]2O[N+](=O)[O-] | 8.18% [at 25.6 µM] |  |
| COc1ccc2[nH]cc(C3=CCNCC3)c2c1 | -4.23% |  |
| CCCN[C@@H]1CCc2c(OC)cccc2[C@@H]1C |  | 0.251 µM (active) |
| C[C@@H]1O[C@@H](O[C@H]2C[C@@H](O)[C@]3(CO)[C@@H]4[C@@H](O)C[C@]5(C)[C@H](C6=CC(=O)OC6)CC[C@@]5(O)[C@H]4CC[C@@]3(O)C2)[C@H](O)[C@H](O)[C@@H]1O | -5.79% |  |
| CC(=O)Nc1ccccc1C(=O)OCC(=O)c1ccc2ccccc2c1 | 29.5% |  |
| OC(Cn1c2ccccc2c2ccccc21)C[n+]1ccccc1 (stereo not given) |  | 0.0126 µM (active) |
| Clc1cc(I)cc(Cl)c1NC1=NCCN1 |  | 3.98 µM (active) |
| CN1C[C@@H](CS(=O)(=O)N(C)C)C[C@H]2c3cccc4c3c(cn4C)C[C@@H]21 |  | 3.98 µM (active) |
| CC(C)C[C@H](NP(=O)(O)O[C@@H]1O[C@@H](C)[C@@H](O)[C@@H](O)[C@H]1O)C(=O)N[C@@H](Cc1c[nH]c2ccccc12)C(=O)O | -2.19% |  |
| O=C(O)CP(=O)(O)c1ccc(Cl)cc1 | 9.45% |  |
| CS(=O)(=O)Nc1ccc(Cc2noc(-c3ccc4[nH]cc(CCN)c4c3)n2)cc1 |  | 0.126 µM (active) |
